Experimental data taken from PubChem BioAssay AID977630 (Broad Institute, 2014).
In all, about 1,600 compounds went through this assay and fewer than 10 were called active. Roughly 48% stayed inconclusive and do not appear here.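 The calls were made as follows: active = Normal-ribosome green reporter loss at least double humanized-ribosome red reporter loss, with overall culture growth inhibition under a set limit; inconclusive = no clear call, values can overlap the other calls; inactive = the rest.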 The list is a sample of the results. Results with a measured potency or affinity are listed apart.

assay: growth inhibition of wild-type GFP E. coli, H38-humanized RFP comparator, dose response, H38 mutant RFP vs wild-type GFP, cherry-pick (AID 977630); settings: mixed culture, 24 h; series mostly up to 50 µM;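 also: wild-type GFP strain mixed equally with humanized-ribosome H38 mutant expressing RFP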

outcome, inactive:
COc1ccccc1-c1noc2ncnc(Nc3cccc(C)c3C)c12
Cc1ccc([N+](=O)[O-])c(OCCn2cnc3ccccc32)c1
Cc1cc2nc(SCC(=O)O)nc(C)c2cc1C
COc1ccc(CN2C(=O)CC(Cc3cc(C)cc(C)c3)C2=O)cc1OC (stereo unspecified)
O=C(CN(c1ccc(F)cc1)S(=O)(=O)c1ccccc1)Nc1ccccc1C(=O)O
COc1ccc(OC)c(-c2nn(-c3ccccc3)cc2C(=O)N2CCc3ccccc3C2)c1
CN(C)c1ccc(-c2nnn(CC(=O)Nc3ccccc3N3CCOCC3)n2)cc1
CC(CCc1ccccc1)NC(=O)CCC1CCCC1 (stereo unspecified)
COc1ccc(-c2nc(C3CCCCC3)no2)cc1OC
CCC1(C(=O)OC)CCc2c(cc(OC)c3ccccc23)C1=O (stereo unspecified)
CN(Cc1c(F)cccc1Cl)C(=O)c1ccc(NS(=O)(=O)c2ccc3[nH]c(=O)[nH]c3c2)cc1
Nc1ccc(C(=O)Nc2ccc3nc(-c4ccncc4)[nH]c3c2)cc1
Cc1ccccc1Nc1c(-c2cccnc2)nc2ccc(Br)cn12
CN(C)S(=O)(=O)c1cccc(C(=O)Nc2ccc(C(=O)Nc3cccc(S(N)(=O)=O)c3)cc2)c1
CCN(CC)c1nc(Oc2ccc(C(=O)OC)cc2)nc(N2CCOCC2)n1
Cc1nc2ncnn2c(N2CCC(C(=O)NC3CCCC3)CC2)c1Cc1ccccc1
CCN(CC(=O)Nc1cccc(S(=O)(=O)N2CCCC2)c1)CC(=O)Nc1ccccc1OC
COCc1nnc(NC(=O)c2ccc(S(=O)(=O)N3CCCC3)cc2)o1
Cc1cccc(N2Cc3ccc(Br)cc3C2)c1
CCN(CC)S(=O)(=O)c1ccc(N2CCCC2)c(NC(=O)c2ccccc2OC)c1
O=C(Nc1ccc(Nc2ccccc2)cc1)c1ccc(F)cc1
Fc1ccc(Br)cc1SCCc1ccncc1
CCOC(=O)c1ccc(NC(=O)c2ccc(OC(C)C)c(OC)c2)cc1
COc1cccc(NC2=Nc3cccc4cccc2c34)c1
CS(=O)(=O)N(CC(=O)N1CCc2ccccc2C1)c1cccc(Br)c1
CC1Cc2cc(S(=O)(=O)N3CCN(c4cccc(Cl)c4)CC3)ccc2N1C(=O)C1CC1 (stereo unspecified)
Cn1c(=O)c2c(ncn2CC(O)CNc2ccc(F)cc2)n(C)c1=O (stereo unspecified)
O=C(NCCCN1CCOCC1)c1sc2cc([N+](=O)[O-])ccc2c1Cl
CN1OC[C@@H]2CN(C(=O)c3ccco3)[C@H](c3ccc(-c4ccc(C#N)cc4)cc3)C[C@@H]21
COCC#Cc1ccc2c(c1)O[C@@H](CN(C)S(=O)(=O)c1cccc(F)c1)[C@@H](C)CN([C@H](C)CO)S2(=O)=O
O=C(CSCc1cnn(-c2ccccc2)c1-n1cccc1)NCc1cccnc1
CCOC(=O)C1NN=C(C(=O)c2ccccc2)C1c1ccc(OC)cc1 (stereo unspecified)
CN1CCN(C(=O)c2cc3nc(-c4ccco4)cc(C(F)(F)F)n3n2)CC1
Cc1cccc(CN2C(=O)c3ccccc3Sc3ccc(C(=O)NCCN4CCOCC4)cc32)c1
S=c1nc(-c2cccc(Br)c2)[nH][nH]1
O=C(Cc1ccc(Br)cc1)Nc1cccc(-c2cn3c(n2)SCC3)c1
Cc1cc(SCC(=O)c2cccs2)n2nc(C)c(-c3ccc(Cl)cc3)c2n1
CC(C)[C@@H]1CC[C@@H](C)C[C@H]1O
COc1ccc(-c2cc(C(=O)O)nc3ccc4ccccc4c23)cc1OC
COc1ccc(C(=O)COc2ccc(F)cc2)c(O)c1
O=C(O)CC1(CC(=O)Nc2ccc3sccc3c2)CCCCC1
CCOC(=O)C(CC)Sc1cc(C)nc2ccc(OC)cc12 (stereo unspecified)
O=C(NC1CCCCC1)C(c1cccc2ccccc12)n1c(=O)c(-c2ccco2)nc2ccccc21 (stereo unspecified)
COc1cc(CC(=O)Nc2nc(C)cs2)cc(OC)c1OC
Cc1cc(NC(=O)c2sc(Nc3ccc(F)c(Cl)c3)nc2N)no1
COc1cc(OC)cc(-c2nc3ccccc3c(=O)n2OC(=O)c2ccc(C)c(C)c2)c1
Cn1ccc2cc(-c3ccc4ncnc(NCc5cccs5)c4c3)ccc21
Fc1ccccc1C1CCN(Cc2nc(CC3CC3)no2)C1 (stereo unspecified)
O=C(COc1ccc(Br)cc1)Nc1ccc(C(=O)Nc2ccccc2C(=O)O)cc1
C#CCOc1nc(Nc2cccc([N+](=O)[O-])c2)nc(OCC#C)n1
OC(COc1ccc(Cl)cc1)CN1CCN(c2ccccn2)CC1 (stereo unspecified)
Cc1nn(-c2ccc(N3CCCCC3)nn2)c(C)c1CCC(=O)Nc1ccc(F)cc1
COc1cc2c(cc1OC)C1(C)N(CC2)C(C(C)=O)=NN1c1ccc(Cl)cc1 (stereo unspecified)
O=C(Nc1ccc(C(F)(F)F)cc1)C1CCN(c2cnccn2)CC1
Cc1nn(CC(=O)OCCOc2ccc(Br)cc2)c(C)c1[N+](=O)[O-]
NS(=O)(=O)c1cccc(NC(=O)COc2ncnc3c2cnn3-c2ccccc2)c1
c1ccc2c(c1)Nc1cc3ccccc3cc1S2
CC(C)OC(=O)c1sc2nc(-c3ccccc3)ccc2c1N
COc1ccc(C2CC(c3ccc(Br)cc3)=NN2C(=O)CN2CCCC2)cc1 (stereo unspecified)
COc1ccc(CNC(=O)c2nc(S(=O)(=O)Cc3ccccc3)ncc2Cl)cc1
CCc1nc2ccccc2c(C(=O)OCC(=O)NC(=O)c2cccn2C)c1C
O=C(Nc1ccccc1N1CCOCC1)C1CCCCN1S(=O)(=O)c1ccccc1 (stereo unspecified)
CCOc1ccc(NC(=O)CCc2nnc3ccc(N4CCC(C)CC4)nn23)cc1
Cc1cc(C)cc(NS(=O)(=O)c2c(C(=O)N3CCCCCC3)c(C)n(C)c2C)c1
COc1ccc(CN(C)C(=O)c2cc(-c3ccc(OC)c(OC)c3)nc3ccccc23)c(OC)c1
CC1(C(=O)NS(=O)(=O)c2cccc(F)c2)CCN1C(=O)C1(c2ccc(Cl)cc2)CCC1 (stereo unspecified)
